Test results reported in the supplement of paper PMC7595190.

System: MV4-11
Assay: CellTox Green cytotoxicity fluorescence relative to DMSO vehicle (fold of vehicle RFU); higher = more cell death (loss of membrane integrity), active = 2 or more
Protocol: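 Paediatric AML cell lines (MV4-11, CMK, Kasumi-1; 4x10^4 cells/well, 96-well) treated with single compounds from the Selleckchem apoptosis library at 0.01, 0.1 and 1 µM. Cytotoxicity was read with CellTox Green (RFU, Ex 485/Em 520) at 24, 48 and 72 h and normalised to the 0.1% DMSO vehicle. Normalised RFU >= 2 was taken as a successful, cell-killing treatment.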

Measured: CellTox Green cytotoxicity fluorescence

O=C(O)C(=O)c1cn(Cc2ccccc2)c2ccc(-c3ccc(OC(F)(F)F)cc3)cc12 [Tiplaxtinin]
inactive: 0.01 µM, 24 h 1.02 | 0.01 µM, 48 h 1.02 | 0.01 µM, 72 h 1.04 | 0.1 µM, 24 h 1.01 | 0.1 µM, 48 h 1.02 | 0.1 µM, 72 h 1.03 | 1 µM, 24 h 0.997 | 1 µM, 48 h 1.01 | 1 µM, 72 h 1
